# Publication PMC11006913
# Changes are numbered by the printed parent chain.
# What was measured:
# Test in all cases: PBM; 200 nM protein, PBS
# Details in all cases: dsDNA, one strand shown
# VENTX [1] = biological target: T1, VENTX (Homo sapiens, UniProt O95231 78-163, R121Q)
# T1 sequence: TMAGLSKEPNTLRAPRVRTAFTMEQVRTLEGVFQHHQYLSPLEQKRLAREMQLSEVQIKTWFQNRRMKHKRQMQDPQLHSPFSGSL
# VENTX [2] = biological target: T2, VENTX (Homo sapiens, UniProt O95231 78-163)
# T2 sequence: T1 sequence with Q44R
# HOXC10 [3] = biological target: HOXC10 (Homo sapiens, UniProt Q9NYD6 254-340)
# HOXC10 (Homo sapiens, UniProt Q9NYD6 254-340), sequence (Q9NYD6 254-340): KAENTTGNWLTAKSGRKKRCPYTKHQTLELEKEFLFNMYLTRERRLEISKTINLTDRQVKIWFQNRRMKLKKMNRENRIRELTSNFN
# VENTX [4] = biological target: T3, VENTX (Homo sapiens, UniProt O95231 78-163, Y115F)
# T3 sequence: T1 sequence with Y38F, Q44R
# HOXA2 [5] = biological target: HOXA2 (Homo sapiens, UniProt O43364 129-215, R185T)
# HOXA2 (Homo sapiens, UniProt O43364 129-215, R185T), sequence (O43364 129-215 R185T): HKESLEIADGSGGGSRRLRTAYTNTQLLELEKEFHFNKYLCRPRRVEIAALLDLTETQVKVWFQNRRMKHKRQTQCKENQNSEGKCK
# HOXA2 [6] = biological target: HOXA2 (Homo sapiens, UniProt O43364 129-215, R185K)
# HOXA2 (Homo sapiens, UniProt O43364 129-215, R185K), sequence (O43364 129-215 R185K): as the sequence (O43364 129-215 R185T) above, with T57K counted along it
# HOXC10 [7] = biological target: HOXC10 (Homo sapiens, UniProt Q9NYD6 254-340, K271E)
# HOXC10 (Homo sapiens, UniProt Q9NYD6 254-340, K271E), sequence (Q9NYD6 254-340 K271E): as the sequence (Q9NYD6 254-340) above, with K18E counted along it
# HOXA2 [8] = biological target: HOXA2 (Homo sapiens, UniProt O43364 129-215, Y150S)
# HOXA2 (Homo sapiens, UniProt O43364 129-215, Y150S), sequence (O43364 129-215 Y150S): as the sequence (O43364 129-215 R185T) above, with Y22S, T57R counted along it
# HOXA2 [9] = biological target: HOXA2 (Homo sapiens, UniProt O43364 129-215)
# HOXA2 (Homo sapiens, UniProt O43364 129-215), sequence (O43364 129-215): as the sequence (O43364 129-215 R185T) above, with T57R counted along it
# PAX4 [10] = biological target: T4, PAX4 (Homo sapiens, UniProt O43316 9-242, R200K)
# T4 sequence: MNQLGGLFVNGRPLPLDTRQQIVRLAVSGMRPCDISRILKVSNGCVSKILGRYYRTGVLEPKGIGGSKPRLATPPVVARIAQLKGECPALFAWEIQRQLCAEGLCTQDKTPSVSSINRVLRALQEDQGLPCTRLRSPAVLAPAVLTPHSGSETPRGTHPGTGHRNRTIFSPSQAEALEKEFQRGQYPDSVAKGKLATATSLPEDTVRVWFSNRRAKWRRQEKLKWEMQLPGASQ
# PAX4 [11] = biological target: T5, PAX4 (Homo sapiens, UniProt O43316 9-242)
# T5 sequence: T4 sequence with K192R
# HOXB9 [12] = biological target: HOXB9 (Homo sapiens, UniProt P17482 171-250)
# HOXB9 (Homo sapiens, UniProt P17482 171-250), sequence (P17482 171-250): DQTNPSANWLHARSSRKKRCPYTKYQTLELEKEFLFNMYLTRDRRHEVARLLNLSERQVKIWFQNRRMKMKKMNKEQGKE
# PAX4 [13] = biological target: T6, PAX4 (Homo sapiens, UniProt O43316 9-242, R200Q)
# T6 sequence: T4 sequence with K192Q
# PAX4 [14] = biological target: T7, PAX4 (Homo sapiens, UniProt O43316 9-242, F177V)
# T7 sequence: T4 sequence with F169V, K192R
# PAX4 [15] = biological target: T8, PAX4 (Homo sapiens, UniProt O43316 9-242, F177Y)
# T8 sequence: T4 sequence with F169Y, K192R
# HOXB9 [16] = biological target: HOXB9 (Homo sapiens, UniProt P17482 171-250, R186Q)
# HOXB9 (Homo sapiens, UniProt P17482 171-250, R186Q), sequence (P17482 171-250 R186Q): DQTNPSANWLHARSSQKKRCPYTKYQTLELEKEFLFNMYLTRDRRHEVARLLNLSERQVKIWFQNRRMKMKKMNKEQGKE
# PAX4 [17] = biological target: T9, PAX4 (Homo sapiens, UniProt O43316 9-242, R227W)
# T9 sequence: T4 sequence with K192R, R219W
# ALX4 [18] = biological target: ALX4 (Homo sapiens, UniProt Q9H161 200-286)
# ALX4 (Homo sapiens, UniProt Q9H161 200-286), sequence (Q9H161 200-286): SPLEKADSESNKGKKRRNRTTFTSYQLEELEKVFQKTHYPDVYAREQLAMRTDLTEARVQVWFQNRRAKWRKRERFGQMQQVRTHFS
# ALX4 [19] = biological target: ALX4 (Homo sapiens, UniProt Q9H161 200-286, Q225E)
# ALX4 (Homo sapiens, UniProt Q9H161 200-286, Q225E), sequence (Q9H161 200-286 Q225E): as the sequence (Q9H161 200-286) above, with Q26E counted along it
# HOXA7 [20] = biological target: HOXA7 (Homo sapiens, UniProt P31268 116-202)
# HOXA7 (Homo sapiens, UniProt P31268 116-202), sequence (P31268 116-202): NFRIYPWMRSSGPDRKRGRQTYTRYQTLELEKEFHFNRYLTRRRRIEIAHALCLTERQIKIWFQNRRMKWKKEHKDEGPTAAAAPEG
# VAX1 [21] = biological target: VAX1 (Homo sapiens, UniProt Q5SQQ9 86-172)
# VAX1 (Homo sapiens, UniProt Q5SQQ9 86-172), sequence (Q5SQQ9 86-172): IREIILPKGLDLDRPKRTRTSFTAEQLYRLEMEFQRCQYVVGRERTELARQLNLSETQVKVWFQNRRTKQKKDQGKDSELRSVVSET
# VAX1 [22] = biological target: VAX1 (Homo sapiens, UniProt Q5SQQ9 86-172, T142I)
# VAX1 (Homo sapiens, UniProt Q5SQQ9 86-172, T142I), sequence (Q5SQQ9 86-172 T142I): as the sequence (Q5SQQ9 86-172) above, with T57I counted along it
# HOXA7 [23] = biological target: HOXA7 (Homo sapiens, UniProt P31268 116-202, W177C)
# HOXA7 (Homo sapiens, UniProt P31268 116-202, W177C), sequence (P31268 116-202 W177C): as the sequence (P31268 116-202) above, with W62C counted along it
# VAX1 [24] = biological target: VAX1 (Homo sapiens, UniProt Q5SQQ9 86-172, K157R)
# VAX1 (Homo sapiens, UniProt Q5SQQ9 86-172, K157R), sequence (Q5SQQ9 86-172 K157R): as the sequence (Q5SQQ9 86-172) above, with K72R counted along it
# ALX1 [25] = biological target: ALX1 (Homo sapiens, UniProt Q15699 118-204, L144V)
# ALX1 (Homo sapiens, UniProt Q15699 118-204, L144V), sequence (Q15699 118-204 L144V): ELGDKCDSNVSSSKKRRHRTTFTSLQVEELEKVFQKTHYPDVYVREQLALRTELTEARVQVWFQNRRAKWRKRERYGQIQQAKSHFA
# ALX3 [26] = biological target: ALX3 (Homo sapiens, UniProt O95076 139-225, N203Q)
# ALX3 (Homo sapiens, UniProt O95076 139-225, N203Q), sequence (O95076 139-225 N203Q): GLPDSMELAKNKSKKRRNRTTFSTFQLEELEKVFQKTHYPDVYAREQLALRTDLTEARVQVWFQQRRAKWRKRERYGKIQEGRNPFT
# PITX2 = PITX2 (Homo sapiens, UniProt Q99697 72-157)
# ALX1 [27] = biological target: ALX1 (Homo sapiens, UniProt Q15699 118-204, L144R)
# ALX1 (Homo sapiens, UniProt Q15699 118-204, L144R), sequence (Q15699 118-204 L144R): as the sequence (Q15699 118-204 L144V) above, with V27R counted along it
# ALX3 [28] = biological target: ALX3 (Homo sapiens, UniProt O95076 139-225)
# ALX3 (Homo sapiens, UniProt O95076 139-225), sequence (O95076 139-225): as the sequence (O95076 139-225 N203Q) above, with Q65N counted along it
# ALX3 [29] = biological target: ALX3 (Homo sapiens, UniProt O95076 139-225, L168Q)
# ALX3 (Homo sapiens, UniProt O95076 139-225, L168Q), sequence (O95076 139-225 L168Q): as the sequence (O95076 139-225 N203Q) above, with L30Q, Q65N counted along it
# ALX3 [30] = biological target: ALX3 (Homo sapiens, UniProt O95076 139-225, L168V)
# ALX3 (Homo sapiens, UniProt O95076 139-225, L168V), sequence (O95076 139-225 L168V): as the sequence (O95076 139-225 N203Q) above, with L30V, Q65N counted along it
# NKX3-2 [31] = biological target: NKX3-2 (Homo sapiens, UniProt P78367 192-278, P234S)
# NKX3-2 (Homo sapiens, UniProt P78367 192-278, P234S), sequence (P78367 192-278 P234S): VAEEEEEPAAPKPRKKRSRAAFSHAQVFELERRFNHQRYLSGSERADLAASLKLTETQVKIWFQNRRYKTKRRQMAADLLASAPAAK
# ALX1 [32] = biological target: ALX1 (Homo sapiens, UniProt Q15699 118-204)
# ALX1 (Homo sapiens, UniProt Q15699 118-204), sequence (Q15699 118-204): as the sequence (Q15699 118-204 L144V) above, with V27L counted along it
# ALX3 [33] = biological target: ALX3 (Homo sapiens, UniProt O95076 139-225, N203S)
# ALX3 (Homo sapiens, UniProt O95076 139-225, N203S), sequence (O95076 139-225 N203S): as the sequence (O95076 139-225 N203Q) above, with Q65S counted along it
# NKX3-2 [34] = biological target: NKX3-2 (Homo sapiens, UniProt P78367 192-278)
# NKX3-2 (Homo sapiens, UniProt P78367 192-278), sequence (P78367 192-278): as the sequence (P78367 192-278 P234S) above, with S43P counted along it
sequence,measurement,setting,value
CACTGGGG,binding signal,VENTX [1],"7.92 upbm affinity estimate (log intensity, higher = more binding, comparable within an allelic series)"
same,binding signal,VENTX [2],"7.73 upbm affinity estimate (log intensity, higher = more binding, comparable within an allelic series)"
same,binding signal,HOXC10 [3],"10 upbm affinity estimate (log intensity, higher = more binding, comparable within an allelic series)"
same,binding signal,VENTX [4],"7.93 upbm affinity estimate (log intensity, higher = more binding, comparable within an allelic series)"
same,binding signal,HOXA2 [5],"7.07 upbm affinity estimate (log intensity, higher = more binding, comparable within an allelic series)"
same,binding signal,HOXA2 [6],"10.1 upbm affinity estimate (log intensity, higher = more binding, comparable within an allelic series)"
same,binding signal,HOXC10 [7],"10 upbm affinity estimate (log intensity, higher = more binding, comparable within an allelic series)"
same,binding signal,HOXA2 [8],"10.4 upbm affinity estimate (log intensity, higher = more binding, comparable within an allelic series)"
same,binding signal,HOXA2 [9],"7.07 upbm affinity estimate (log intensity, higher = more binding, comparable within an allelic series)"
ACCGATTA,binding signal,VENTX [1],"11.5 upbm affinity estimate (log intensity, higher = more binding, comparable within an allelic series)"
same,binding signal,VENTX [2],"12.9 upbm affinity estimate (log intensity, higher = more binding, comparable within an allelic series)"
same,binding signal,VENTX [4],"11.5 upbm affinity estimate (log intensity, higher = more binding, comparable within an allelic series)"
CCGAATTA,binding signal,VENTX [1],"10.1 upbm affinity estimate (log intensity, higher = more binding, comparable within an allelic series)"
same,binding signal,VENTX [2],"10.6 upbm affinity estimate (log intensity, higher = more binding, comparable within an allelic series)"
same,binding signal,PAX4 [10],"11.8 upbm affinity estimate (log intensity, higher = more binding, comparable within an allelic series)"
same,binding signal,VENTX [4],"9.98 upbm affinity estimate (log intensity, higher = more binding, comparable within an allelic series)"
same,binding signal,PAX4 [11],"12.4 upbm affinity estimate (log intensity, higher = more binding, comparable within an allelic series)"
same,binding signal,HOXB9 [12],"10.1 upbm affinity estimate (log intensity, higher = more binding, comparable within an allelic series)"
same,binding signal,PAX4 [13],"11.8 upbm affinity estimate (log intensity, higher = more binding, comparable within an allelic series)"
same,binding signal,PAX4 [14],"10.4 upbm affinity estimate (log intensity, higher = more binding, comparable within an allelic series)"
same,binding signal,PAX4 [15],"11.1 upbm affinity estimate (log intensity, higher = more binding, comparable within an allelic series)"
same,binding signal,HOXB9 [16],"10 upbm affinity estimate (log intensity, higher = more binding, comparable within an allelic series)"
same,binding signal,PAX4 [17],"10.9 upbm affinity estimate (log intensity, higher = more binding, comparable within an allelic series)"
AAATTGAT,binding signal,VENTX [1],"10.3 upbm affinity estimate (log intensity, higher = more binding, comparable within an allelic series)"
same,binding signal,VENTX [2],"10.7 upbm affinity estimate (log intensity, higher = more binding, comparable within an allelic series)"
same,binding signal,VENTX [4],"9.99 upbm affinity estimate (log intensity, higher = more binding, comparable within an allelic series)"
CGTCGACG,binding signal,VENTX [1],"7.98 upbm affinity estimate (log intensity, higher = more binding, comparable within an allelic series)"
same,binding signal,VENTX [2],"7.91 upbm affinity estimate (log intensity, higher = more binding, comparable within an allelic series)"
same,binding signal,ALX4 [18],"7.89 upbm affinity estimate (log intensity, higher = more binding, comparable within an allelic series)"
same,binding signal,VENTX [4],"8.1 upbm affinity estimate (log intensity, higher = more binding, comparable within an allelic series)"
same,binding signal,ALX4 [19],"7.93 upbm affinity estimate (log intensity, higher = more binding, comparable within an allelic series)"
TACATATA,binding signal,VENTX [1],"9.51 upbm affinity estimate (log intensity, higher = more binding, comparable within an allelic series)"
same,binding signal,VENTX [2],"9.59 upbm affinity estimate (log intensity, higher = more binding, comparable within an allelic series)"
same,binding signal,VENTX [4],"9.49 upbm affinity estimate (log intensity, higher = more binding, comparable within an allelic series)"
GTATTAAA,binding signal,VENTX [1],"9.94 upbm affinity estimate (log intensity, higher = more binding, comparable within an allelic series)"
same,binding signal,VENTX [2],"10.3 upbm affinity estimate (log intensity, higher = more binding, comparable within an allelic series)"
CAGGGCCC,binding signal,VENTX [1],"8.07 upbm affinity estimate (log intensity, higher = more binding, comparable within an allelic series)"
same,binding signal,VENTX [2],"8.08 upbm affinity estimate (log intensity, higher = more binding, comparable within an allelic series)"
same,binding signal,HOXA7 [20],"8.32 upbm affinity estimate (log intensity, higher = more binding, comparable within an allelic series)"
same,binding signal,VENTX [4],"7.87 upbm affinity estimate (log intensity, higher = more binding, comparable within an allelic series)"
same,binding signal,VAX1 [21],"7.03 upbm affinity estimate (log intensity, higher = more binding, comparable within an allelic series)"
same,binding signal,VAX1 [22],"7.1 upbm affinity estimate (log intensity, higher = more binding, comparable within an allelic series)"
same,binding signal,HOXA7 [23],"8.37 upbm affinity estimate (log intensity, higher = more binding, comparable within an allelic series)"
same,binding signal,VAX1 [24],"6.99 upbm affinity estimate (log intensity, higher = more binding, comparable within an allelic series)"
TAATGGGA,binding signal,VENTX [1],"11.5 upbm affinity estimate (log intensity, higher = more binding, comparable within an allelic series)"
same,binding signal,VENTX [2],"12.4 upbm affinity estimate (log intensity, higher = more binding, comparable within an allelic series)"
same,binding signal,VENTX [4],"11.3 upbm affinity estimate (log intensity, higher = more binding, comparable within an allelic series)"
CGGCCCCC,binding signal,VENTX [1],"8.06 upbm affinity estimate (log intensity, higher = more binding, comparable within an allelic series)"
same,binding signal,VENTX [2],"8.05 upbm affinity estimate (log intensity, higher = more binding, comparable within an allelic series)"
same,binding signal,HOXA7 [20],"8.26 upbm affinity estimate (log intensity, higher = more binding, comparable within an allelic series)"
same,binding signal,VENTX [4],"8.12 upbm affinity estimate (log intensity, higher = more binding, comparable within an allelic series)"
same,binding signal,HOXA2 [5],"7.13 upbm affinity estimate (log intensity, higher = more binding, comparable within an allelic series)"
same,binding signal,ALX1 [25],"6.51 upbm affinity estimate (log intensity, higher = more binding, comparable within an allelic series)"
same,binding signal,ALX3 [26],"7.78 upbm affinity estimate (log intensity, higher = more binding, comparable within an allelic series)"
same,binding signal,PITX2,"7.78 upbm affinity estimate (log intensity, higher = more binding, comparable within an allelic series)"
same,binding signal,HOXA2 [6],"9.86 upbm affinity estimate (log intensity, higher = more binding, comparable within an allelic series)"
same,binding signal,ALX1 [27],"6.5 upbm affinity estimate (log intensity, higher = more binding, comparable within an allelic series)"
same,binding signal,ALX3 [28],"7.73 upbm affinity estimate (log intensity, higher = more binding, comparable within an allelic series)"
same,binding signal,ALX3 [29],"7.68 upbm affinity estimate (log intensity, higher = more binding, comparable within an allelic series)"
same,binding signal,ALX3 [30],"7.67 upbm affinity estimate (log intensity, higher = more binding, comparable within an allelic series)"
same,binding signal,HOXA2 [8],"10.3 upbm affinity estimate (log intensity, higher = more binding, comparable within an allelic series)"
same,binding signal,HOXA7 [23],"8.35 upbm affinity estimate (log intensity, higher = more binding, comparable within an allelic series)"
same,binding signal,NKX3-2 [31],"10.4 upbm affinity estimate (log intensity, higher = more binding, comparable within an allelic series)"
same,binding signal,ALX1 [32],"6.49 upbm affinity estimate (log intensity, higher = more binding, comparable within an allelic series)"
same,binding signal,ALX3 [33],"7.76 upbm affinity estimate (log intensity, higher = more binding, comparable within an allelic series)"
same,binding signal,HOXA2 [9],"7.15 upbm affinity estimate (log intensity, higher = more binding, comparable within an allelic series)"
same,binding signal,NKX3-2 [34],"10.4 upbm affinity estimate (log intensity, higher = more binding, comparable within an allelic series)"
